Sampled rows, rich in hits. Any-hit rate of the full collection: about 9%.
LMNA splice mod = modulators of lamin A splicing; HeLa LMNA splicing GFP/RFP minigene ratio, 48 h; Potency, µM (highest dose often 46.1 µM), for inactives: at the highest dose ratio change, negative = inhibition, usual class: inhibitors; hit rate 0.01% among 200,000; AID 1487; active means well fitted inhibition curve with a large enough effect in the signal ratio, with a control signal flat, not every such curve was filed as active; inconclusive means small, poorly fitted or top-dose-only effect, or effect the other way, or a change in a side signal; the % refers to the signal ratio; further: on the % scale 0 is the no-effect control and ±100 the full control effect
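S3 HeLa stable clones carrying a lamin A-EGFP splicing minigene plus DsRed2 were seeded at 600 cells/well in Opti-MEM with 2% FBS, pin-dosed and incubated 48 h at 37°C. Acumen cytometry (488 nm) gave the GFP/RFP total-intensity ratio.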
ALDH1A1 inh = ALDH1A1 (human) enzyme inhibition | AID 1030 | hit rate 7.3% among 220,000 | Purified ALDH1A1, NADH fluorescence, propionaldehyde substrate | Potency, µM (doses to about 75.3 µM), for the others: at the top dose activity, negative = inhibition, hits mostly inhibitors; active means well fitted inhibition curve with a large enough effect, not every such curve was filed as active; inconclusive means small, poorly fitted or top-dose-only effect, or another doubt; inactive means no such curve, though single readings can be large or run the other way;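 further: plate controls were no enzyme wells and a reference inhibitor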
Target sequence (P00352 whole entry, looked up): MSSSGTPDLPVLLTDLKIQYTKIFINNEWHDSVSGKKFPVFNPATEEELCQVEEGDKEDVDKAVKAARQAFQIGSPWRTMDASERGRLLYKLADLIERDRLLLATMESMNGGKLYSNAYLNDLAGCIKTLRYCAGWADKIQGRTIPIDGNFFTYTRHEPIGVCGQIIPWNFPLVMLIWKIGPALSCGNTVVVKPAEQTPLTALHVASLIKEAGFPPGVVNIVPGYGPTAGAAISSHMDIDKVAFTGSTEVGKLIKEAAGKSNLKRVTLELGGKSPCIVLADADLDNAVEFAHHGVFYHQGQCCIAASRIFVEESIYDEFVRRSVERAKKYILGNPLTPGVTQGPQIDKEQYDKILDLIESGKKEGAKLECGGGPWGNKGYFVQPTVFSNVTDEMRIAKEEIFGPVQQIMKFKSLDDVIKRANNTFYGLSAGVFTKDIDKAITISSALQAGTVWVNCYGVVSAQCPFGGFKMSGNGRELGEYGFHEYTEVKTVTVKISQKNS
HPGD inh = blocks human HPGD enzyme activity; P15428; purified HPGD, NADH fluorescence kinetic, PGE2 substrate; Potency, µM, without a hit: at the top dose activity change, negative = inhibition, usual class: inhibitors; hit rate 4.3% among 150,000; AID 894; active means well fitted inhibition curve with a large enough effect, not every such curve was filed as active; inconclusive means small, poorly fitted or top-dose-only effect, or another doubt; inactive means no such curve, though single readings can be large or run the other way; further: on the % scale 0 is the no-effect control and ±100 the full control effect
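20 nM HPGD preincubated 15 min at room temperature with compound in 50 mM Tris-HCl pH 8, 0.01% Tween 20. Started with 1 mM NAD+ and 30 uM prostaglandin E2; NADH fluorescence (360/450 nm) read 5 times over 30-s intervals, last minus first.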
KinaseGlo FLuc = counter-screen: inhibitors of Kinase-Glo firefly luciferase; Q27757; Kinase-Glo luciferase, ATP luminescence, 8 min; Potency, µM (top dose mostly 38.3 µM), without a hit: at the highest dose activity change, negative = inhibition, most hits filed as inhibitors; hit rate 0.28% among 200,000; AID 1379; further: on the % scale 0 is the no-effect control and ±100 the full control effect; nearly all actives have a fitted effect of over 60% in size
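Kinase-Glo luciferase light output from ATP and luciferin was measured with 10 uM ATP, within the enzyme's linear range. Buffer: 50 mM imidazole pH 7.2, 50 mM KCl, 7 mM MgCl2, 0.01% Tween 20, 0.05% BSA; luminescence read after 8 min at ambient temperature.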
HttQ103 aggreg = inhibitors of mutant huntingtin aggregate formation in PC12 cells. PC12 HttQ103-GFP aggregates, Acumen cytometry, 40 h. AID 1688. Potency, µM (doses to about 46.1 µM), without a hit: at the highest dose activity change, negative = inhibition, usual class: inhibitors. hit rate 1.1% among 220,000; further: on the % scale 0 is the no-effect control and ±100 the full control effect; nearly all actives have a fitted effect of over 60% in size
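Steps: seed 1500 PC12 HTTQ103-GFP cells/well; add tebufenozide, 100 nM final; add compound titration; add ATPLite reagent; quantify GFP aggregates by laser scanning cytometry.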
HTT ATP protect = protects HTT-Q103 PC12 cells, measured by ATP; hit rate 0.14% among 230,000; PC12 HTT-Q103 induced, cytoprotection, ATP luminescence, 40 h; Potency, µM (doses to about 56.4 µM), for inactives: cytoprotection (ATP increase), most hits filed as activators; further: % of control where 0% means no effect; nearly all actives have a fitted effect of over 45% in size
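Compounds were screened for protection of PC12 cells against cell death after tebufenozide induction (100 nM final) of mutant Huntingtin exon 1 (Q103) fused to GFP.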
The depositor's hits bear a star; ? = inconclusive; · = no result shown; [ ] = another dose, or the depositor's remark. Unless noted, the call rests on the fitted dose curve; in most records, active means well fitted curve in the direction sought with a large enough effect; inconclusive means small, poorly fitted or top-dose-only effect, or another doubt; inactive means no such curve, though single readings can be large; an effect the other way counts as inactive or inconclusive. Potency means the concentration at half of the fitted maximal effect.

SMILES	LMNA splice mod	ALDH1A1 inh	HPGD inh	KinaseGlo FLuc	HttQ103 aggreg	HTT ATP protect
Cc1cccc(-c2nsc(SCC(=O)NCC3CCCO3)n2)c1 (configuration not stated)	·	20µM*	·	3%	10%	·
S=C(NCCc1ccccn1)Nc1ccc(Cl)cc1	-11%	-3%	-13%	1%	-8%	15%[10 µM]
COc1ccccc1OCCC(=O)OCC(=O)Nc1ccc(S(=O)(=O)N2CCOCC2)cc1	-17%[46 µM]	?	·	1%	18%	11%[10 µM]
CC1=NN=C(c2ccccc2)C(c2c[nH]c3ccccc23)N1O (configuration not stated)	-2%	0%	-5%	-1%	-14%	·
COc1ccc(C(=O)NCCSCc2ccccc2C)cc1	4%	?	-12%	-2%	0%	-7%
Cc1ccccc1C(=O)Oc1ccc(Br)cc1C(=S)N1CCCC1	5%	-14%	-18%	-2%	0%	10%
O=C(Nc1ccccc1N1CCCCC1)c1cccs1	?	-7%	-3%	0%	-2%	9%[0.074 µM]
N=C(N)c1ccc(N=Nc2c(O)ccc3c2[nH]c2ccccc23)cc1	·	2%[13.5 µM]	-1%	-4%[7.66 µM]	·	-9%[10 µM]
Cc1cc(C)c(C#N)c(SCc2nnc(-c3ccccc3)o2)n1	?	1%	4µM*	-2%	18%	1%[10 µM]
CC(C)c1[nH]nc2c1C(C1C=CCCC1)C(C#N)=C(N)O2 (configuration not stated)	?	14µM*	·	·	-6%[9.22 µM]	-22%[10 µM]
O=C(Nc1sc2c(c1C(=O)O)CCC2)c1cccs1	?	?	25µM*	-23%	-16%	-10%[10 µM]
COc1cccc(-c2[nH]nc3c2C(c2ccoc2)C(C#N)=C(N)O3)c1 (configuration not stated)	8%	13µM*	28µM*	2%	-6%[9.22 µM]	-2%
O=C(c1ccco1)N1N=C(c2cccs2)CC1c1ccc(F)cc1 (configuration not stated)	7%	20µM*	-23%	-2%	-30%	-2%
Cc1sc(NC(=O)CSc2nc(N)cc(N)n2)c(C#N)c1C	·	·	·	·	-15%[9.22 µM]	-20%[10 µM]
COc1ccc(OC(=O)c2cccnc2)cc1	-16%	3%	-7%	0%	-10%[1.84 µM]	0%
CCCCC(CC)CNCC(CC)CCCC (configuration not stated)	·	25µM*	-10%	·	·	-9%
COc1cccc(OC)c1C(=O)NC(=S)N1CCOCC1	-11%[46 µM]	2%	·	-2%	1%	·
O=C(CN1C(=O)c2ccccc2C1=O)NN1C(=O)c2ccccc2C1=O	-6%	2.8µM*	-26%	-3%	3%	-24%
O=C(NCc1cccs1)C1CCCN(S(=O)(=O)c2ccc3c(c2)OCO3)C1 (configuration not stated)	3%	-4%	·	·	-9%	-13%
O=C(CSc1nc2ccccc2s1)NC1CCCc2ccccc21 (configuration not stated)	?	?	11µM*	3%	13%	3%[10 µM]
Cn1c(=O)[nH]c(=O)c2c1nc(N1CCCCCC1)n2CCN1CCCCCC1	-7%	-6%	-11%	2%	-16%	-1%[10 µM]
NC(=S)Nc1ccc(F)c(F)c1F	·	·	·	·	10%[9.22 µM]	12%[10 µM]
COc1ccc(NC(=O)c2cnc(C)cn2)c2ncccc12	-10%	-5%	-10%	-3%	1.8µM*	-53%[10 µM]
O=c1c2c(n3cnnc3n1C1CCCCC1)-c1ccccc1CC21CCCCC1	-2%	0%	-12%	-3%	-4%	8%[10 µM]
COc1cccc(-c2oc3ccccc3c(=O)c2O)c1	·	-11%	?	-5%	·	1%[1.9 µM]
Fc1cccc(NC(=S)NCCc2ccccc2)c1	?	?	-24%	-1%	-18%	8%[10 µM]
COc1ccc(O[C@H]2C=C[C@@H](c3ccccc3)O[C@@H]2COC(=O)CC/C(C)=N/OC[C@@H](O)COCc2ccco2)cc1	?	10µM*	-17%	2%	10%	·
O=C(c1ccc(Cl)cc1)c1c[nH]c(C(=O)NNc2ccccc2)c1	?	20µM*	·	2%	?	-12%
OCCC1CN(Cc2ccccc2OC2CCCC2)CCN1Cc1ccsc1 (configuration not stated)	2%[46 µM]	?	·	3%	-2%[9.22 µM]	-8%[10 µM]

Assay outcomes: PubChem BioAssay, National Center for Advancing Translational Sciences (NCATS)
